# Test system: RARg:RXRa (NR concentration 270 nM, RXRa partner concentration 90 nM)
# Experiment: PBM binding z-score (relative to random genomic background probes); higher = stronger binding; sequences stand for … in GC…GCGATTGACAGCGTAGAATGAAGG
# How it was run: (§1)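 Scanned fluorescence from custom Agilent 4×180K protein-binding microarrays was regression-normalized. Binding z-scores use random background probes as reference. Ligand-free nuclear receptor dimers were incubated on the arrays for 1 h and detected with antibodies against each partner (one per run).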
row,Sequence,PBM binding z-score
1,CCGAGTAGGTTATGGGGCATTAAGGCAACGGTGA,0.561
2,CCAGACAGGTGAGTAGGTAACTCAGCCTCGATTA,0.196
3,CCTATTTGGTCAAGGTCACACACGCTATAGGTAC,4.63
4,TCTATTAGTTGATTACGGCAACCGAAACAGCGGA,0.252
5,ATATGTACGTTACATCCGGGTCATTCAGGCTATG,1.61
6,CCTTACGGGTCACTCCAGGTTATAGTATCGGAGT,4.38
7,TCTTGTAGATCAAGCAGGTTTAGAAAGCCTGAGT,-0.361
8,CGTCCAAGTTCAATGCTAGGTCAGTGAAAGCATT,5.74
9,AGAACGAGGGCAATGAGTTGAGAGCACGGGTGGC,0.994
10,CGTCCAAGGTCAAGGTCAGAGAAAGAGACTCGAA,6.78
11,ATCGAAAGGTCGTGAGGTGAGTATGCAGAAAGGC,4.63
12,TCGAGTAGGTTACCAATGGGGCATTCTGCTTTCT,0.898
13,CCTTTCGGGTCACGAGGTTATAGCACGACGAGCG,6.29
14,ACAGACAGGTGAGTGAAGGAAACTCAGCTGGACG,-0.0497
15,CTACCCAGGTGAACAAGGTCGTTGATTACTATTC,1.18
16,CCTAGTTGGTCAAGGTCACACTCGCTATAGGTAC,4.19
17,CAAACTAGGTCAAGGTCAAACTCGGTTTGTGCCA,6.04
18,ACTAGCAGGCCAAGATTGGGTCACTCAAACAAAG,1.63
19,CCTACTGGGCCAAGGTCCTTGATCAGTCAAAGCA,-0.396
20,GCGACTGGGGCAATGCAGGTTACCATAAGGTTGG,0.631

row,Sequence,PBM binding z-score
1,TCTTGTAGATCAAAAGAGGTTAAGAAAGTGCGCT,0.867
2,CCAGACAGGTGAAAGGTAAATCAGTCTGGTACGC,1.04
3,TCTAGCAGGCCAGAGGTTCACTCAAGAGGTACGG,0.466
4,TCTTGTAAATCAGCAGGTTAAGAAAGCTGGCCAA,-0.0885
5,TCTAGCAGGCCAGAGAGTCACTCAAGAGGTACGG,-0.0784
6,CCTACTGGGCCGCGAAAGGTCATTGATTCAGTGA,4.49
7,CAAACTAGGTCAAGAGGTCAATGTCCGCTTCCCG,7.68
8,AGAACGAGGGGAATGAGTTGATAGCACGGGTGGC,0.0895
9,CTACCAAGGTGAACAAGGTCCTTGATTACTATTC,0.733
10,CCTACTGGGCCATCACGTCATTGATATCAACGTT,0.0905
11,TCTCGGAGGACACGAAAGGTCAGAGCGCGACATC,5.18
12,ATATGTAGGTTAAGGGTCATTCAGGTTGGTTCGC,4.91
13,TCTCGGAGGACACGAAAGGTCAGCGCTCGACATC,5.25
14,CGAACTCGGTCAGAACAGGACAGTGAAGGATGAT,1.4
15,GCGACTGGGACAAAGCAGGTTACCATAAGGTTGG,0.308
16,ATCGAAAGGTCGACGAGGTGAGTACACACCGTTT,4.26
17,TCGAGTAGGTTAGTCGGGGCCTTCAGCCAACATA,-0.47
18,CCTACTGGGCCAAAGGTCGTTGATTCCAATGCTC,2.66
19,ATCTCTAGGTAACAAGCTCAGTGAAAGAGAGGAC,0.352
20,TCTTGTAGATCAACAGAGGTTAAGAAAGTGCGCT,0.848

# Test system: RARg homodimer (NR concentration 270 nM)
# Experiment: as above
# How it was run: as §1
row,Sequence,PBM binding z-score
1,CCGAGTAGGTTATGGGGCATTAAGGCAACGGTGA,0.543
2,CCAGACAGGTGAGTAGGTAACTCAGCCTCGATTA,0.224
3,CCTATTTGGTCAAGGTCACACACGCTATAGGTAC,4.57
4,TCTATTAGTTGATTACGGCAACCGAAACAGCGGA,0.426
5,ATATGTACGTTACATCCGGGTCATTCAGGCTATG,1.24
6,CCTTACGGGTCACTCCAGGTTATAGTATCGGAGT,4.25
7,TCTTGTAGATCAAGCAGGTTTAGAAAGCCTGAGT,-0.474
8,CGTCCAAGTTCAATGCTAGGTCAGTGAAAGCATT,4.36
9,AGAACGAGGGCAATGAGTTGAGAGCACGGGTGGC,1.58
10,CGTCCAAGGTCAAGGTCAGAGAAAGAGACTCGAA,7.97
11,ATCGAAAGGTCGTGAGGTGAGTATGCAGAAAGGC,4.17
12,TCGAGTAGGTTACCAATGGGGCATTCTGCTTTCT,0.393
13,CCTTTCGGGTCACGAGGTTATAGCACGACGAGCG,5.8
14,ACAGACAGGTGAGTGAAGGAAACTCAGCTGGACG,0.189
15,CTACCCAGGTGAACAAGGTCGTTGATTACTATTC,0.941
16,CCTAGTTGGTCAAGGTCACACTCGCTATAGGTAC,4.5
17,CAAACTAGGTCAAGGTCAAACTCGGTTTGTGCCA,6.55
18,ACTAGCAGGCCAAGATTGGGTCACTCAAACAAAG,1.37
19,CCTACTGGGCCAAGGTCCTTGATCAGTCAAAGCA,-0.0984
20,GCGACTGGGGCAATGCAGGTTACCATAAGGTTGG,0.677

row,Sequence,PBM binding z-score
1,TCTTGTAGATCAAAAGAGGTTAAGAAAGTGCGCT,0.449
2,CCAGACAGGTGAAAGGTAAATCAGTCTGGTACGC,0.721
3,TCTAGCAGGCCAGAGGTTCACTCAAGAGGTACGG,0.306
4,TCTTGTAAATCAGCAGGTTAAGAAAGCTGGCCAA,-0.347
5,TCTAGCAGGCCAGAGAGTCACTCAAGAGGTACGG,-0.0814
6,CCTACTGGGCCGCGAAAGGTCATTGATTCAGTGA,3.88
7,CAAACTAGGTCAAGAGGTCAATGTCCGCTTCCCG,7.46
8,AGAACGAGGGGAATGAGTTGATAGCACGGGTGGC,0.0667
9,CTACCAAGGTGAACAAGGTCCTTGATTACTATTC,0.947
10,CCTACTGGGCCATCACGTCATTGATATCAACGTT,0.383
11,TCTCGGAGGACACGAAAGGTCAGAGCGCGACATC,5.35
12,ATATGTAGGTTAAGGGTCATTCAGGTTGGTTCGC,3.76
13,TCTCGGAGGACACGAAAGGTCAGCGCTCGACATC,6.15
14,CGAACTCGGTCAGAACAGGACAGTGAAGGATGAT,1.81
15,GCGACTGGGACAAAGCAGGTTACCATAAGGTTGG,0.367
16,ATCGAAAGGTCGACGAGGTGAGTACACACCGTTT,4.18
17,TCGAGTAGGTTAGTCGGGGCCTTCAGCCAACATA,-0.571
18,CCTACTGGGCCAAAGGTCGTTGATTCCAATGCTC,1.07
19,ATCTCTAGGTAACAAGCTCAGTGAAAGAGAGGAC,0.494
20,TCTTGTAGATCAACAGAGGTTAAGAAAGTGCGCT,0.565
